Source: ChEMBL document CHEMBL1961873, “Compounds: GSK PKIS; Assays: Nanosyn kinase panel” (2012)
Values joined by “and” are separate entries in the source; they are usually repeats but may differ in a detail not shown here. Equal values may be shown once.

Each compound was assayed against Vascular endothelial growth factor receptor 2 (Homo sapiens) (UniProt P35968). Details: at 1 µM.
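Note: each value is the mean percent inhibition of KDR.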

Chain of Vascular endothelial growth factor receptor 2 (Homo sapiens) (P35968 whole entry): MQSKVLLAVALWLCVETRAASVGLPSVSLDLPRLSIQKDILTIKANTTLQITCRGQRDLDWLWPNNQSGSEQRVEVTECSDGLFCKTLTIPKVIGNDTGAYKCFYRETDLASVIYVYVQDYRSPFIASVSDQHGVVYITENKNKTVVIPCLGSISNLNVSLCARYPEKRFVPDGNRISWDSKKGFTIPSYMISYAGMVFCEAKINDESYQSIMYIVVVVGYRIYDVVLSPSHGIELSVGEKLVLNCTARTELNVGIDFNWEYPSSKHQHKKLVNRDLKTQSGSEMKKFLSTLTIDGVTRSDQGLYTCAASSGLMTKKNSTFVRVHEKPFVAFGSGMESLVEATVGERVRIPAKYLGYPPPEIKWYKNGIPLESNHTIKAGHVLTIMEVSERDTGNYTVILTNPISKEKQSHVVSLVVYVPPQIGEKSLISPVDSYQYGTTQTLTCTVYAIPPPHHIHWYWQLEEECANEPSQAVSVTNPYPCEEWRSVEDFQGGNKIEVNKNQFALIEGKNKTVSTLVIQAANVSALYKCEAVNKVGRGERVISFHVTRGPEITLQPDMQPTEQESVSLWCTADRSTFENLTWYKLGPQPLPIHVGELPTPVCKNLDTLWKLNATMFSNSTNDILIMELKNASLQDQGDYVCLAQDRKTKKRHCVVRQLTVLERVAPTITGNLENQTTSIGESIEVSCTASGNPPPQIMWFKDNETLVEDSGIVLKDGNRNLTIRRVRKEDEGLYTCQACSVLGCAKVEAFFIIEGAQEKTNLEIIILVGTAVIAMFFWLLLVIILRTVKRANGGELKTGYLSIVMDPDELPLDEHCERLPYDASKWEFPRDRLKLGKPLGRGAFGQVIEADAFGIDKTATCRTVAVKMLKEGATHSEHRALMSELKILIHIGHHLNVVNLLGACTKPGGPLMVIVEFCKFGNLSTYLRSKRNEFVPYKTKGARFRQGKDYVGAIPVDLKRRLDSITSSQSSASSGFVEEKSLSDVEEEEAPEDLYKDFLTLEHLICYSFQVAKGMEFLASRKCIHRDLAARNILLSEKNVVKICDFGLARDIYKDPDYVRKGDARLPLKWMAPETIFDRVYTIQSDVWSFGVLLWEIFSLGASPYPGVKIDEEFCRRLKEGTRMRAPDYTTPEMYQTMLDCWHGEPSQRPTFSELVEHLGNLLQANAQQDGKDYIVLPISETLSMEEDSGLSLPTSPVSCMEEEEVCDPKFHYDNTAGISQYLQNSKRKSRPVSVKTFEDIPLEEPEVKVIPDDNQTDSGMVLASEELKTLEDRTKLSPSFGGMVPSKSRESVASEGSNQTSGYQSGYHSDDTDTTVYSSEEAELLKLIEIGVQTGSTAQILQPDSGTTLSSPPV

Row | Compound | inhibition
1 | O=C(O[C@H]1CN[C@H](C#Cc2cc3ncnc(Nc4ccc5c(cnn5Cc5ccccc5)c4)c3s2)C1)N1CCOCC1 | 8.91%
2 | COc1ccc(Nc2ncc(-c3ccccc3)o2)cc1OC | 44.2%
3 | COc1cc(N2CCN(C(C)C)CC2)ccc1Nc1nc(Nc2cccc(F)c2C(=O)O)c2cc[nH]c2n1 | 6.45%
4 | COc1ccccc1-c1cc(/C=C2\C(=O)Nc3ncc(Br)cc32)cc(Br)c1O | 8.56%
5 | FC(F)(F)CNc1nccc(-c2cnn3ncccc23)n1 | 4.88%
6 | CN1CCC(n2cnc(-c3ccc(F)cc3)c2-c2ccnc(NCCO)n2)CC1 | 9.32%
7 | CS(=O)(=O)CCNCc1ccc(-c2ccc3ncnc(Nc4ccc(OCc5cccc(C(F)(F)F)c5)cc4)c3c2)o1 | 11%
8 | COc1c(C(N)=O)cc(-c2ccc(Cl)cc2)cc1-c1ccc(S(N)(=O)=O)cc1 | 9.32%
9 | Cc1nnc(-c2cccc(-c3ccc(C(=O)NCC4CC4)cc3)c2)o1 | 9.47%
10 | O=C(O[C@H]1CN[C@H](C#Cc2cc3ncnc(Nc4ccc5c(ccn5Cc5cc(F)ccc5F)c4)c3s2)C1)N1CCOCC1 | 10.6%
11 | CS(=O)(=O)Nc1ccc(-c2ccc3c(NC(=O)C4CC4)n[nH]c3c2)cc1 | 9.88%
12 | CN1CCC(C(=O)Nc2n[nH]c3nc(-c4ccc(O)cc4)c(Br)cc23)CC1 | 24.5% and 23.2%
13 | O=C(O[C@H]1CN[C@H](C#Cc2cc3ncnc(Nc4ccc(OCc5cccc(F)c5)c(Cl)c4)c3s2)C1)N1CCOCC1 | 7.79%
14 | CCCNc1cccc(-n2ncc3c(N/N=C/c4ccncc4)ncnc32)c1 | 64.9%
15 | COc1cccc(Nc2nccc(-c3cnn4ncccc34)n2)c1 | 42.1%
16 | N#Cc1ccc2c(-c3ccnc(NC4CC4)n3)c(-c3ccc(F)cc3)nn2c1 | 14.6%

Row | Compound | inhibition
17 | CNC(=O)c1ncccc1Nc1nc(Nc2cc3c(cc2OC)CCCN3C(=O)CN(C)C)nc2[nH]ccc12 | 5.02%
18 | CC1(C)CC(n2cnc(-c3ccc(F)cc3)c2-c2ccnc(N)n2)CC(C)(C)N1 | 5.32%
19 | COc1ccc2ncn(-c3cc(O[C@H](C)c4ccccc4C(F)(F)F)c(C(N)=O)s3)c2c1 | 14.1%
20 | CC(C)c1ccc(-c2cc(-c3c[nH]nc3-c3ccccn3)ccn2)cc1 | 32.4%
21 | CN1CCN(Cc2ccc(-c3cc4ncnc(Nc5ccc(OCc6cccc(F)c6)c(Cl)c5)c4s3)o2)CC1 | 24% and 24.2%
22 | NS(=O)(=O)c1ccc(N/N=C2\C(=O)Nc3cccc(CCc4ccncc4)c32)cc1 | 46.7%
23 | N#Cc1cccc(Nc2ncc(-c3ccccc3)o2)c1 | 11%
24 | CNC(=O)c1cncc(/C=C/c2ccccc2C)c1 | 7.71%
25 | Nc1ncnc2occ(-c3ccc(NC(=O)Nc4cc(C(F)(F)F)ccc4F)cc3)c12 | 71.1% and 78.2%
26 | Cc1cc(O)cc(C)c1/C=C/c1cncc(C(=O)OC(C)(C)C)c1 | 6%
27 | COc1ccc(-c2nn3ncccc3c2-c2ccnc(Nc3ccc(F)c(F)c3)n2)cc1 | 20.6%
28 | O=C(Nc1n[nH]c2nnc(-c3cccnc3)cc12)C1CC1 | 2.5%
29 | c1ccc(-c2n[nH]cc2-c2ccnc(-c3ccc(OCCn4ccnc4)cc3)c2)nc1 | 65.9%
30 | CS(=O)(=O)Nc1ccc(-c2cc(-c3ccccc3)cc(C(N)=O)c2N)cc1 | 4.53%
31 | OCCCNc1nccc(-c2c(-c3ccc(F)cc3)nn3cc(C(F)(F)F)ccc23)n1 | 6.21%
